Compound activity: PubChem BioAssay, several laboratories
Hits are enriched below; roughly 3.3% of the tested compounds scored in any of these assays.
ERb SRC1 inh = blocks coactivator binding to human estrogen receptor beta; inhibition, % at 25.6 µM; TR-FRET ER-beta LBD / SRC1-Cy5 peptide binding; receptor agonist-loaded with 1 µM estradiol; AID 633; actives 1.3% (n = 86,000); Q92731;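 active means compounds whose percent inhibition of the receptor-coactivator binding signal exceeds about 50% in the single-dose screen, limit read from the data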;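 further: 0% = receptor plus peptide wells without compound and 100% = peptide-only wells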
FAK inh = FAK (human) kinase inhibition; Q05397; biochemical FAK kinase activity assay; inhibition, %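 (tested at 7 µM)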; actives 0.84% (n = 97,000); AID 727; in the data active means inhibition above about 19%;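 further: 0% = DMSO and 100% = reference compound high control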
ERa SRC1 pot = enhances coactivator binding to human estrogen receptor alpha; P03372; TR-FRET ERalpha-LBD/SRC-Cy5 coactivator binding, 2 h; 100 = basal binding, no effect; coactivator binding (% of control), % at 25.6 µM; actives 1.3% (n = 86,000); AID 639; in the data active means activity above about 200%;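 further: binding measured in presence of low estradiol as agonist stimulus; 0% = peptide alone without receptor and 100% = receptor with peptide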
ERa SRC1 inh = ER-alpha (human) coactivator binding inhibition | P03372 | TR-FRET ER-alpha LBD / SRC-1 peptide, estradiol-bound | inhibition, % at 25.6 µM | actives 1.7% (n = 86,000) | AID 629; in the data active means inhibition above about 50%;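 further: 0% = receptor plus peptide control and 100% = peptide only without receptor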
Candida biofilm = kills Candida albicans biofilms | C. albicans biofilm + clotrimazole, Alamar Blue | inhibition, % at 6 µM | actives 0.14% (n = 85,000) | AID 834;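 active means inhibition above 20%; inactive means inhibition below 20%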;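 further: preformed 24 hr biofilms exposed to compound for 48 hr; 0% = biofilm without compound and 100% = blank killed by clotrimazole plus chlorhexidine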
Smad3 inh = Smad3 (human) transcription factor binding inhibition. actives 0.29% (n = 88,000). P84022. inhibition, % at 25 µM. TR-FRET Smad3/Dy647-FoxH1 peptide binding, europium anti-His. AID 630;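 active means compounds that reduce the energy-transfer binding signal between the protein and its labelled peptide by more than half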;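 further: 0% = Smad3 plus labelled peptide maximal FRET and 100% = peptide-only background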
The depositor's hits bear a star; . = no result shown; [ ] = remark or other dose.

SMILES | ERb SRC1 inh | FAK inh | ERa SRC1 pot | ERa SRC1 inh | Candida biofilm | Smad3 inh
O=C(CSc1nnnn1-c1cccc(F)c1)Nc1nc2ccccc2s1 | 17 | -1 | 298* | 55*[fluorescence artefact?] | 3 | 3
CC(NC(=O)c1cccnc1)C(c1cccs1)N1CCN(C)CC1 (centres undefined) | -3 | -5 | 103 | -6 | 4 | -2
C=CCn1c(SCC(=O)Nc2cccc(OC)c2)nnc1-c1cccnc1 | -6 | -6 | 226* | 1 | -2 | 1
O=C1CC(/C=C/c2ccco2)=Nc2ccccc2N1 | 44 | -3 | 80 | 58* | 9 | -1
Cc1ccc(-c2noc(CSc3nnc(Cc4ccccc4)n3-c3cccc(C)c3)n2)cc1 | 0 | -1 | 76 | -5 | -2 | 20
O=C(O)[C@H]1Cc2c([nH]c3ccccc23)[C@@H](CCCCO)N1 | . | . | . | . | . | 1
CC1=NN(/C(=N\c2nnc(C)s2)Nc2ccc(C)cc2)[C@H](c2ccc(C)cc2)S1 | 0 | 21* | 113 | -6 | 7 | -6
CN(C)S(=O)(=O)N(CC(=O)Nc1ccc(F)c(F)c1)c1ccccc1 | 35 | 5 | 69 | 47 | 7 | 8
Cc1cccc(NC(=O)C2CCN(S(=O)(=O)c3c(C)nn(C)c3C)CC2)n1 | 57* | . | 114 | 2 | 1 | 3
CCC(=O)Nc1cccc(NC(C)=O)c1 | 78* | 0 | 27 | 84*[fluorescence artefact?] | 1 | 13
COc1ccc(-c2nnc3sc(-c4ccc(Br)o4)nn23)cc1OC | 29 | . | 139 | 62* | 3 | -71
COc1cccc(C(=O)NC(C)C(c2cccs2)N2CCN(C)CC2)c1 (centres undefined) | 67*[fluorescence artefact?] | -4 | 115 | -32 | 7 | 18
NCC(=O)Nc1ccc(Cl)cc1C(=O)c1ccc[nH]1 | . | . | . | . | . | 7
O=c1oc2c3c4c(cc2cc1-c1nc2ccccc2[nH]1)CCCN4CCC3 | 58*[fluorescence artefact?] | . | 10 | 94*[fluorescence artefact?] | -1 | 39
COc1ccc(N2CCN(C(=O)CCCn3c(=O)[nH]c4ccsc4c3=O)CC2)cc1 | 75* | 3 | 104 | -4 | 8 | -1
Cc1cc(C)n(-c2ccc(C(=O)OCC(=O)c3ccc(Br)s3)cc2)n1 | 5 | 19 | 207* | 2 | 6 | 2
CC1CCN(C(=O)Cc2nn(C)c(=O)c3ccccc23)CC1 | -2 | 2 | 121 | 9 | 5 | 3
CCn1c(=O)c2c(nc(SCC(=O)NCC3CCCO3)n2C)n(C)c1=O (centres undefined) | 15 | 3 | 98 | 16 | 3 | -18
Cc1ccc(Cn2c(NCCCn3ccnc3)nc3c2c(=O)n(C)c(=O)n3C)cc1 | -13 | 1 | 127 | -8 | -5 | -8
Cn1c(=O)c2[nH]c(N=NN3CCN(CCO)CC3)nc2n(C)c1=O | . | . | . | . | . | 8
Cc1ccc(C)c(N2CCN(c3nnnn3-c3ccccc3)CC2)c1 | 8 | 0 | 74 | 4 | 10 | 1
O=C(O)CC(c1cccc2ccccc12)n1cccc1 (centres undefined) | 19 | -4 | 58 | 11 | 7 | -4
O=C(O)[C@@H]1[C@H]2O[C@H]([C@@H](Br)[C@H]2Br)[C@@H]1C(=O)O | . | . | . | . | . | 0
CC(C)CC(=O)Nc1ccc2oc(-c3cccnc3)nc2c1 | 8 | -1 | 126 | 7 | 2 | -2
Cc1cc(Cc2cc(Cc3cc(C)cc(C(C)(C)C)c3O)c(C)cc2C)c(O)c(C(C)(C)C)c1 | . | . | . | . | . | -8
SMILES | ERb SRC1 inh | FAK inh | ERa SRC1 pot | ERa SRC1 inh | Candida biofilm | Smad3 inh
CN1CCN(C2=C(Cl)C(=O)C(c3cnc(N4CCCCC4)s3)=C(Cl)C2=O)CC1 | 72*[fluorescence artefact?] | 12 | 57 | 46 | 5 | 19
COc1ccc(CC(=O)Nc2ccc(-c3noc(-c4ccccc4OC)n3)cc2)cc1 | 16 | 6 | 328*[fluorescence artefact?] | 31 | 2 | 3
Cc1onc(-c2ccccc2)c1C(=O)Nc1nc(-c2cc(F)ccc2F)cs1 | 19 | -21 | 208*[fluorescence artefact?] | 6 | 8 | 10
Cc1cc(NC(=O)CSc2ncnc3sc4c(c23)CCC(C)C4)no1 (centres undefined) | 24 | . | 375*[fluorescence artefact?] | 22 | 3 | -13
O=C(O)CC[P+](c1ccccc1)(c1ccccc1)c1ccccc1 | . | . | . | . | . | 26
CCC(=NCCN1CCNCC1)C1=C(O)CC(C)(C)CC1=O | -9 | -2 | 103 | -3 | 2 | -8
CCn1cc(C(=O)N=c2sc3ccccc3n2C)c(=O)c2ccc(C)nc21 | 7 | -7 | 250* | 25 | 9 | -2
NC(=O)c1sc2cc(C(F)(F)F)cnc2c1-c1cccs1 | 3 | 1 | 111 | 0 | 6 | 5
CCOc1ccc(C2C=C(c3ccc(C)cc3)Nc3ncnn32)cc1 (centres undefined) | 0 | -1 | 87 | 10 | 8 | 1
Cc1ccc(-c2nc3s/c(=C\c4ccco4)c(=O)n3n2)cc1 | 58* | 6 | 23 | 96*[fluorescence artefact?] | 4 | -7
CCn1nnc(NC(=O)c2cccc(-c3cc4ccccc4oc3=O)c2)n1 | 2 | -1 | 93 | 2 | 4 | 4
CC(C)CNC(=O)c1c(N)n(/N=C/c2ccccn2)c2nc3ccccc3nc12 | 27 | 2 | 228*[fluorescence artefact?] | 69* | 3 | 4
O=C(CSc1ncnc2c1oc1ccccc12)Nc1ccc2c(c1)OCCO2 | 57*[fluorescence artefact?] | -50 | 765*[fluorescence artefact?] | 43 | 3 | 17
CCOC(=O)CCCN | . | . | . | . | . | 1
CC1=NOC(=O)/C1=C/c1ccc(-c2ccc(Cl)cc2)o1 | 8 | -5 | 44 | 64*[fluorescence artefact?] | 5 | 0
COc1ccc(OC)c(S(=O)(=O)N(C)CC(=O)N2CCN(c3ccccc3F)CC2)c1 | -21 | 2 | 106 | -12 | 2 | -1
COC(=O)C(OC(=O)c1ccc(OC)cc1)C(=O)OC | -1 | -3 | 121 | 2 | -3 | 3
COc1ccccc1OCc1nnc(SCC(=O)NCc2ccco2)n1Cc1ccco1 | 29 | 7 | 207*[fluorescence artefact?] | 37 | 7 | 4
Cc1ccc2c(N)c(C(=O)N(c3ccccc3)c3ccccc3)sc2n1 | 5 | 0 | 88 | -1 | 9 | 2
COc1cc(/C=C(/C#N)c2nc3ccccc3[nH]2)ccc1OCc1ccc(C(=O)O)o1 | . | 5 | . | . | . | .
O=C(Nc1ccc2oc(-c3cccnc3)nc2c1)c1ccc(Br)o1 | 38 | 18 | 206*[fluorescence artefact?] | 69*[fluorescence artefact?] | 6 | 1
CC(C)(CN)CN | . | . | . | . | . | -4
CC1CCCCN1C(=O)CSc1nnc(CSc2ncccn2)n1C (centres undefined) | -8 | -5 | 99 | -5 | 4 | 73*
COc1cccc(/C=C2\N=C(c3c(-c4ccccc4)noc3C)OC2=O)c1OC | 39 | -5 | 87 | 68* | 13 | 4
O=S(=O)(c1cccc(-c2cn3cccnc3n2)c1)N1CCCCCC1 | 32 | -1 | 124 | 58* | 4 | -5
c1ccc2nc(CC[C@@H]3CCCCN3)ccc2c1 | . | . | . | . | . | -5
O=C(Nc1ccccc1)C1Cc2ccccc2CN1C(=O)c1ccco1 (centres undefined) | . | -1 | . | . | . | .
COC(=O)CCC/C=C1/SCC(NC(=O)c2ccccc2)C1O (centres undefined) | 3 | -1 | 213* | 17 | 5 | 3
O=C(C(Cc1ccccc1)n1cccc1)N1CCCCCC1 (centres undefined) | -7 | -6 | 117 | -8 | 21* | 6
